According to PubChem BioAssay (NCATS):
Inconclusive results are not listed. Calls of active or inactive are those of the source. Calls follow the shape of the dose curve; as a rule, active = well fitted inhibition curve with a large enough effect; inconclusive = small, poorly fitted or top-dose-only effect; inactive = flat fitted curve, though single readings scatter.

assay: qHTS profiling for inhibitors of Plasmodium falciparum proliferation (AID 504749); also: nearly all actives have a fitted effect of over 60% in size; conditions: P. falciparum in erythrocytes, SYBR Green DNA, 72 h; parasite line A
In short: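 SYBR Green fluorescence (ex 485 nm, em 535 nm) reports parasite DNA after 72 h compound exposure of infected red cells at 0.3% parasitemia, 2.5% hematocrit; signal normalized to 0.29 uM artemisinin and vehicle wells.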
Potency is read from the fitted curve at half-maximal effect.

Potency, active:
CCCCC(=O)OCC(=O)[C@]1(O)Cc2c(O)c3c(c(O)c2[C@H](OC2CC(NC(=O)C(F)(F)F)C(O)C(C)O2)C1)C(=O)c1c(OC)cccc1C3=O (stereo partly drawn) 2.24 µM
C[C@H]1[C@@H](OC(=O)CCC(=O)O)OC2OC3(C)CC[C@H]4[C@H](C)CC[C@@H]1[C@@]24OO3 (stereo partly drawn) 0.004 µM
COc1cc2c(cc1O)CCN[C@@]21CS[C@H]2c3c(OC(C)=O)c(C)c4c(c3C(COC1=O)N1C2C2c3c(cc(C)c(OC)c3O)CC([C@@H]1O)N2C)OCO4 (stereo partly drawn) 0.0009 µM
C[n+]1c2cc(N)ccc2cc2ccc(N)cc21 0.398 µM
CC[C@@]1(O)C[C@H](O[C@H]2C[C@@H](N(C)C)[C@@H](O[C@H]3C[C@@H](O)[C@@H](O[C@H]4CCC(=O)[C@@H](C)O4)[C@@H](C)O3)[C@@H](C)O2)c2c(cc3c(c2O)C(=O)c2c(O)cccc2C3=O)[C@H]1C(=O)OC 0.141 µM
CCC(C(=O)O)C1OC(C(C)C(O)C(C)C(=O)C(CC)C2OC3(C=CC(O)C4(CCC(C)(C5CCC(O)(CC)C(C)O5)O4)O3)C(C)CC2C)C(C)CC1C (stereo not drawn) 0.141 µM
COC1CC2CCC(C)[C@](O)(O2)C(=O)C(=O)N2CCCCC2C(=O)OC(C(C)CC2CCC(O)C(OC)C2)CC(=O)C(C)/C=C(/C)C(O)C(OC)C(=O)C(C)CC(C)C=CC=C/C=C\1C (stereo partly drawn) 3.55 µM
CN[C@H](C)CCC=C(C)C 0.355 µM
